± gives the standard deviation of the averaged measurements.
The compounds below were run on HCI03 (cells of an ER-positive luminal breast cancer xenograft) (assay: cell viability (% of vehicle); higher = less cytotoxic). Conditions: 10 µM; 72 h.
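Further: PDX cells carrying CMV promoter-driven luciferase, viability read as total photon flux per second by IVIS imaging following D-luciferin, vehicle control 0.1% DMSO.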

In order of rising cell viability:
1. Cc1cc(C2CCCCC2)n(O)c(=O)c1.NCCO [Ciclopirox ethanolamine]  60.3
2. CC(=O)O[C@@]12CO[C@@H]1C[C@H](O)[C@@]1(C)C(=O)[C@H](O)C3=C(C)[C@@H](OC(=O)[C@H](O)[C@@H](NC(=O)OC(C)(C)C)c4ccccc4)C[C@@](O)([C@@H](OC(=O)c4ccccc4)[C@H]21)C3(C)C [Docetaxel]  106
3. O=C(Oc1ccccc1C(=O)O)c1ccccc1O [Sasapyrine]  109
4. CCCNS(=O)(=O)Nc1ncnc(OCCOc2ncc(Br)cn2)c1-c1ccc(Br)cc1 [Macitentan]  109
5. COc1nc(C)nc(Cl)c1NC1=NCCN1 [Moxonidine]  116
6. NCCCCC(NC(CCc1ccccc1)C(=O)O)C(=O)N1CCCC1C(=O)O.O.O (stereo unspecified) [Lisinopril dihydrate]  137
7. CCCCCCCCCC(=O)NC(Cc1c[nH]c2ccccc12)C(=O)NC(CC(N)=O)C(=O)NC(CC(=O)O)C(=O)NC1C(=O)NCC(=O)NC(CCCN)C(=O)NC(CC(=O)O)C(=O)NC(C)C(=O)NC(CC(=O)O)C(=O)NCC(=O)NC(CO)C(=O)NC(C(C)CC(=O)O)C(=O)NC(CC(=O)c2ccccc2N)C(=O)OC1C (stereo unspecified) [Daptomycin]  141

What follows are compounds tested on HCI09 (cells of a triple-negative luminal androgen receptor type breast cancer xenograft) in the same assay as above. Conditions: 10 µM; 72 h.

In order of falling cell viability:
1. Cc1onc(-c2ccccc2Cl)c1C(=O)NC1C(=O)N2C1SC(C)(C)C2C(=O)[O-].O.[Na+] (stereo unspecified) [Cloxacillin Sodium]  161 ± 95
2. CC(O)C1C(=O)N2C(C(=O)OCOC(=O)C(C)(C)C)=C(SC3CN(C4=NCCS4)C3)C(C)C12 (stereo unspecified) [Tebipenempivoxil]  142 ± 85
3. Cc1cn(C2CC(O)C(CO)O2)c(=O)[nH]c1=O (stereo unspecified) [Telbivudine]  141 ± 78
4. Nc1nc(Cl)nc2c1ncn2C1OC(CO)C(O)C1F (stereo unspecified) [Clofarabine]  141 ± 70
5. CC1COc2c(N3CCN(C)CC3)c(F)cc3c(=O)c(C(=O)O)cn1c23 (stereo unspecified) [Ofloxacin]  135 ± 18
6. Nc1nc(=O)c2c([nH]1)NCC(CNc1ccc(C(=O)NC(CCC(=O)[O-])C(=O)[O-])cc1)N2C=O.O.O.O.O.O.[Ca+2] (stereo unspecified) [Leucovorin Calcium]  131 ± 55
7. CCCCCCCCCC(=O)NC(Cc1c[nH]c2ccccc12)C(=O)NC(CC(N)=O)C(=O)NC(CC(=O)O)C(=O)NC1C(=O)NCC(=O)NC(CCCN)C(=O)NC(CC(=O)O)C(=O)NC(C)C(=O)NC(CC(=O)O)C(=O)NCC(=O)NC(CO)C(=O)NC(C(C)CC(=O)O)C(=O)NC(CC(=O)c2ccccc2N)C(=O)OC1C (stereo unspecified) [Daptomycin]  128 ± 9.9
8. O=C(Oc1ccccc1C(=O)O)c1ccccc1O [Sasapyrine]  108 ± 17
9. NCCCCC(NC(CCc1ccccc1)C(=O)O)C(=O)N1CCCC1C(=O)O.O.O (stereo unspecified) [Lisinopril dihydrate]  106 ± 19
10. Cc1cc2c(s1)=Nc1ccccc1NC=2N1CCN(C)CC1 [Olanzapine]  105 ± 2.8
11. CCN(CCCc1ccccc1)CCCc1ccccc1.O=C(O)CC(O)(CC(=O)O)C(=O)O [Alverine Citrate]  104 ± 10
12. COc1nc(C)nc(Cl)c1NC1=NCCN1 [Moxonidine]  103 ± 15
13. O=C(NC(CO)C(O)c1ccc([N+](=O)[O-])cc1)C(Cl)Cl (stereo unspecified) [Chloramphenicol]  102 ± 12
14. CC(=O)O[C@@]12CO[C@@H]1C[C@H](O)[C@@]1(C)C(=O)[C@H](O)C3=C(C)[C@@H](OC(=O)[C@H](O)[C@@H](NC(=O)OC(C)(C)C)c4ccccc4)C[C@@](O)([C@@H](OC(=O)c4ccccc4)[C@H]21)C3(C)C [Docetaxel]  99.9 ± 18
15. CC(=O)Oc1ccccc1C(=O)O [Aspirin (Acetylsalicylic acid)]  98.5 ± 3.8
16. O=C([O-])P(=O)([O-])[O-].[Na+].[Na+].[Na+] [Foscarnet Sodium]  98.1 ± 3.7
17. COS(=O)(=O)[O-].C[N+]1(C)CCC(=C(c2ccccc2)c2ccccc2)CC1 [Diphemanil Methylsulfate]  97.8 ± 12
18. CN1CCC(OC(c2ccccc2)c2ccccc2)CC1.Cl [Diphenylpyraline HCl]  97.7 ± 17
19. CC1C(=O)OC2CC34C5CC(C(C)(C)C)C36C(OC(=O)C6O)OC4(C(=O)O5)C21O (stereo unspecified) [Ginkgolide A]  97.3 ± 6.1
20. COc1cc(OC)c(C(=O)CCCN2CCCC2)c(OC)c1.Cl [Buflomedil HCl]  95.6 ± 15
21. CC#CCn1c(N2CCCC(N)C2)nc2c1c(=O)n(Cc1nc(C)c3ccccc3n1)c(=O)n2C (stereo unspecified) [Linagliptin (BI-1356)]  95.4 ± 7.2
22. Cc1c(OCC(F)(F)F)ccnc1CS(=O)c1nc2ccccc2[nH]1 (stereo unspecified) [Dexlansoprazole]  94.9 ± 51
23. CC(C)OC(=O)OCOP(=O)(COC(C)Cn1cnc2c(N)ncnc21)OCOC(=O)OC(C)C.O=C(O)C=CC(=O)O (stereo unspecified) [Tenofovir Disoproxil Fumarate]  94.5 ± 7.6
24. CC1(C)SC2C(NC(=O)C(C(=O)[O-])c3ccccc3)C(=O)N2C1C(=O)[O-].[Na+].[Na+] (stereo unspecified) [Carbenicillin, Disodium Salt]  94 ± 0.98
25. c1cc(CN2CCCNCCNCCCNCC2)ccc1CN1CCCNCCNCCCNCC1 [Plerixafor (AMD3100)]  92.6 ± 9.3
26. Nc1ncnc2c1ncn2C1OC(CO)C(O)C1O (stereo unspecified) [Adenosine]  90.4 ± 15
27. CS(=O)(=O)N1CCN(Cc2cc3nc(-c4cccc5[nH]ncc45)nc(N4CCOCC4)c3s2)CC1  89.23 ± 0.75
28. CNS(=O)(=O)Cc1ccc2[nH]cc(CCN(C)C)c2c1 [Sumatriptan]  84 ± 7.2
29. CC(C)(O)c1ccccc1CCC(SCC1(CC(=O)[O-])CC1)c1cccc(C=Cc2ccc3ccc(Cl)cc3n2)c1.[Na+] (stereo unspecified) [Montelukast Sodium]  83.3 ± 85
30. CNCc1ccc(-c2[nH]c3cc(F)cc4c3c2CCNC4=O)cc1.O=P(O)(O)O  76 ± 12
31. CC1(O)CC(c2nc(-c3ccc4ccc(-c5ccccc5)nc4c3)c3c(N)nccn23)C1 (stereo unspecified) [Linsitinib]  73.3 ± 39
32. Cc1cc(Nc2cc(N3CCN(C)CC3)nc(Sc3ccc(NC(=O)C4CC4)cc3)n2)n[nH]1 [VX-680 (MK-0457,Tozasertib)]  70 ± 21
33. NC(=O)C(CCC(F)(F)F)N(Cc1ccc(-c2ncon2)cc1F)S(=O)(=O)c1ccc(Cl)cc1 (stereo unspecified)  67.5 ± 2.2
34. CCCNS(=O)(=O)Nc1ncnc(OCCOc2ncc(Br)cn2)c1-c1ccc(Br)cc1 [Macitentan]  65 ± 16
35. Cc1ccc(Nc2nccc(N(C)c3ccc4c(C)n(C)nc4c3)n2)cc1S(N)(=O)=O.Cl  61.1 ± 13
36. CC(=O)[C@@]1(O)CC[C@H]2[C@@H]3CCC4=CC(=O)CCC4=C3[C@@H](c3ccc(N(C)C)cc3)C[C@@]21C [Ulipristal]  36.6 ± 13
37. Cc1cc(C2CCCCC2)n(O)c(=O)c1.NCCO [Ciclopirox ethanolamine]  31.7 ± 9.4
38. Cc1cc(C2CCCCC2)n(O)c(=O)c1 [Ciclopirox]  26.8 ± 3.4
39. NC(=O)N1CCC(CC(=O)N2CCC(C3c4ncc(Br)cc4CCc4cc(Cl)cc(Br)c43)CC2)CC1 (stereo unspecified) [Lonafarnib]  12.8 ± 2.5

— the supplement of paper PMC6992640
